AMA1 RON2 block: qHTS for Inhibitors of AMA1-RON; Towards Development of Antimalarial Drug Lead: Primary Screen; Plasmodium falciparum AMA1 (3D7) - RON2 peptide interaction; AlphaScreen AMA1-biotinylated RON2 peptide binding; Potency, µM (highest dose often 58.2 µM), inactives show top-dose activity change, negative = inhibition, actives largely listed as inhibitors; actives 0.2% (n = 360,000); AID 720542, 2013;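 further: 0% = vehicle wells and -100% = peptide control; nearly all actives have a fitted effect of over 45% in size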
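AMA1 (3D7) with his tag at 25 nM final met compounds first, then biotinylated RON2 peptide at 25 nM; detection used donor plus acceptor beads, 10 µg/mL apiece, read by AlphaScreen after 30 min at room temperature.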
Giardia FBPA inh-1: qHTS Assay for Inhibitors of Fructose-1,6-bisphosphate Aldolase from Giardia Lamblia. A8B2U2. purified Giardia FBPA. Potency, µM (titrated, usually from 59.6 µM), for the others: top-dose activity, negative = inhibition, actives largely listed as inhibitors. actives 0.71% (n = 290,000); further: nearly all actives have a fitted effect of over 55% in size
Target sequence (A8B2U2 whole entry, looked up): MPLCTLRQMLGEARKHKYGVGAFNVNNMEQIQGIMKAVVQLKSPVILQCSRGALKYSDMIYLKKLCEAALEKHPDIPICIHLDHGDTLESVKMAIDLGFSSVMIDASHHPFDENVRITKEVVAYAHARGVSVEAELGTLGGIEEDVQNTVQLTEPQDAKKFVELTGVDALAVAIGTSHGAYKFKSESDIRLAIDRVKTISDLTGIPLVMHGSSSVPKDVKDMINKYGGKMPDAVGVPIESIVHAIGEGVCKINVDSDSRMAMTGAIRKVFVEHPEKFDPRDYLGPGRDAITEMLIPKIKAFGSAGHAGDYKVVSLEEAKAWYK
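Giardia FBPA (40 nM reagent) was preincubated 10 min at RT with compound (up to 57.5 uM final), then substrate plus GAPDH/TPI/NAD/arsenate coupling system with diaphorase/resazurin was added; resorufin fluorescence (525/598 nm) was read after 20 min.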
LmPK inhibitor: qHTS Assay for Inhibitors of Leishmania Mexicana Pyruvate Kinase (LmPK); Q27686; purified LmPK, Kinase-Glo ATP luminescence, 1 h; Potency, µM (titrated, usually from 57.5 µM), for the others: top-dose activity change, negative = inhibition, most hits filed as inhibitors; actives 0.37% (n = 290,000)
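qHTS format; LmPK 0.1 nM; substrates PEP 0.5 mM and ADP 0.1 mM. One-hour room-temperature incubation, then coupled luciferase luminescence; 0.5 nM enzyme wells mark activation.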
AmpC detergent: qHTS Inhibitors of AmpC Beta-Lactamase (assay with detergent); P00811; Potency, µM (doses to about 114 µM), without a hit: at the highest dose activity change, negative = inhibition, hits mostly inhibitors; actives 0.041% (n = 370,000); AID 485294, 2010; AmpC hydrolysis of nitrocefin, absorbance 480 nm, 0.01% Triton;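 further: 0% = no-compound wells and -100% = no-enzyme wells; nearly all actives have a fitted effect of over 25% in size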
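AmpC (5.3 nM in the dispensed reagent) in 20 mM phosphate pH 7.0 with 0.01% (detergent screen) or 0.0001% Triton X-100 was preincubated with compounds for 15 min at room temperature. Nitrocefin was then added from an 800 uM solution, and hydrolysis was followed at 480 nm.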
AmpC inh no detg: qHTS Inhibitors of AmpC Beta-Lactamase (assay without detergent); Potency, µM (titrated, usually from 57.1 µM), without a hit: top-dose activity change, negative = inhibition, usual class: inhibitors; actives 0.52% (n = 330,000); P00811; AmpC nitrocefin hydrolysis, absorbance 480 nm, 0.0001% Triton;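 further: plate controls were no compound for no effect and no enzyme for full effect; nearly all actives have a fitted effect of over 20% in size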
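20 mM phosphate pH 7.0 + 0.01% (detergent screen) or 0.0001% Triton X-100; 5.3 nM AmpC reagent; cpd preinc 15 min RT; nitrocefin (800 uM stock) to start; A480 q20 s × 4 min; Activity was normalised to no-enzyme and no-compound control wells.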
Giardia growth: qHTS Assay for Inhibitors of Fructose-1,6-bisphosphate Aldolase from Giardia Lamblia: Giardia lamblia growth inhibition; AID 2785, 2010; Potency, µM (titrated, usually from 57.5 µM), without a hit: top-dose activity change, negative = inhibition, usual class: inhibitors; Giardia lamblia trophozoite growth inhibition; shares compounds with Giardia FBPA inh-1; actives 5% (n = 1,500);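 further: trophozoites exposed to compound for 48 h at 37 °C; nearly all actives have a fitted effect of over 70% in size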
Mammalian tox: qHTS Assay for Inhibitors of Fructose-1,6-bisphosphate Aldolase from Giardia Lamblia: Mammalian cellular toxicity. shares compounds with Giardia FBPA inh-1. mammalian cell viability counter-screen, qHTS. Potency, µM (titrated, usually from 57.5 µM), for inactives: at the top dose viability change, negative = toxicity, most hits filed as inhibitors. actives 4% (n = 1,500);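 further: Chinese hamster ovary cells used as mammalian cytotoxicity surrogate; viability measured as cellular ATP by luminescence; compound exposure lasted 48 h before reading; nearly all actives have a fitted effect of over 60% in size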
Giardia FBPA inh-2: qHTS Assay for Inhibitors of Fructose-1,6-bisphosphate Aldolase from Giardia Lamblia: Primary screen confirmation | shares compounds with Giardia FBPA inh-1 | purified Giardia aldolase enzyme activity, qHTS | Potency, µM (titrated, usually from 57.5 µM), without a hit: top-dose activity change, negative = inhibition, actives largely listed as inhibitors | actives 5% (n = 1,500) | AID 2787, 2010; further: nearly all actives have a fitted effect of over 45% in size
Rabbit FBPA inh: qHTS Assay for Inhibitors of Fructose-1,6-bisphosphate Aldolase from Giardia Lamblia: Rabbit FBPA Selectivity. shares compounds with Giardia FBPA inh-1. Rabbit muscle FBPA enzyme inhibition, selectivity counter-screen. Potency, µM (doses to about 57.5 µM), without a hit: at the highest dose activity, negative = inhibition, usual class: inhibitors. actives 4% (n = 1,500). AID 2794, 2010; further: nearly all actives have a fitted effect of over 60% in size
Target sequence (P00883 whole entry, looked up): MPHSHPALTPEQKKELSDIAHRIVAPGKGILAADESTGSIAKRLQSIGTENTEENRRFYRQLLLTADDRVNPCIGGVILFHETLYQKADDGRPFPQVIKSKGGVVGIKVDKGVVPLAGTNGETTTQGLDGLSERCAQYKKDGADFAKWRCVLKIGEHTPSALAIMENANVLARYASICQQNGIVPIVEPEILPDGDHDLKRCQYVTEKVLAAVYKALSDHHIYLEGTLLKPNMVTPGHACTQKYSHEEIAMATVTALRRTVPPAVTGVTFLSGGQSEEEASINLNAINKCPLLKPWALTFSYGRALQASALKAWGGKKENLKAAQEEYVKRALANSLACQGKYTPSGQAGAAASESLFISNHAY
GAPDH coupling: qHTS Assay for Inhibitors of Fructose-1,6-bisphosphate Aldolase from Giardia Lamblia: Coupling assay counterscreen confirmation; shares compounds with Giardia FBPA inh-1; GAPDH coupling enzyme counterscreen, biochemical, qHTS; Potency, µM (titrated, usually from 57.5 µM), inactives show top-dose activity change, negative = inhibition, usual class: inhibitors; actives 6% (n = 1,500); AID 2795, 2010; further: nearly all actives have a fitted effect of over 55% in size
Starred values were filed as active, the others as inactive; ? = inconclusive; . = not tested or not shown; [ ] = remark or other dose. This is a sample that favours compounds with a hit; in the whole collection about 1.3% have one here. The call rests on the fitted dose curve; in most records, active means well fitted curve in the direction sought with a large enough effect; inconclusive means small, poorly fitted or top-dose-only effect, or another doubt; inactive means no such curve, though single readings can be large; an effect the other way counts as inactive or inconclusive. Unless noted, on the % scale 0 is the no-effect control and ±100 the full control effect; potency means the concentration at half of the fitted maximal effect.

SMILES	AMA1 RON2 block	Giardia FBPA inh-1	LmPK inhibitor	AmpC detergent	AmpC inh no detg	Giardia growth	Mammalian tox	Giardia FBPA inh-2	Rabbit FBPA inh	GAPDH coupling
CCOC(=O)Cc1csc(NC(=O)CN2CCOCC2)n1	44.0%	14.1µM*	-3.2%	10.5%	0.6%	-0.2%[10.4 µM]	0.5%	4.1%	5.0%	14.8%
C[C@H](CO)N1C[C@H](C)[C@@H](CN(C)Cc2ccccn2)Oc2ncc(-c3ccccc3)cc2C1=O	99.1%	.	.	.	.	.	.	.	.	.
CCC(C)N(C)C1CCN(C(=S)Nc2cccc(SC)c2)CC1 (configuration not stated)	1.2%	9.98µM*	0.0%	2.5%	12.1%	7.9%[38.3 µM]	-17.9%	-4.0%	-4.1%	-2.6%
CC(C)(C)c1ccc(OCC(O)CN2CCN(C(=O)c3ccccc3)CC2)cc1 (configuration not stated)	?	14.1µM*	2.2%	2.6%	155.0%	-12.2%	-17.3%	-7.8%	-13.4%	-2.3%
NS(=O)(=O)c1cccc(NC(=S)NC(=O)c2cccc([N+](=O)[O-])c2)c1	60.4%	17.7µM*	-0.2%	3.0%	-25.3%	2.9%[10.4 µM]	2.2%	0.6%	3.4%	5.3%
Cc1ccc(Nc2nc(NCCO)c3ccccc3n2)cc1C	-20.6%	25.1µM*	-2.9%	-18.2%	-24.1%	4.4%[10.4 µM]	?	-1.5%	3.8%	-15.6%
CCc1ccc2[nH]c(=O)c(C(c3nnnn3CC3CCCO3)N3CCCc4ccccc43)cc2c1 (configuration not stated)	-14.0%	?	-1.0%	-4.1%	26.2%	.	.	.	.	.
CCCCOC(=O)c1ccc(Nc2nc3ccc(C(=O)c4ccccc4)cc3n3cnnc23)cc1	.	.	.	24.5%	.	.	.	.	.	.
O=C(Oc1ccc[nH]c1=O)c1ccccc1	2.9%	.	.	.	.	.	.	.	.	.
O=C(c1ccco1)N1CCN(Cc2cccc3ccccc23)CC1	-14.0%	15.8µM*	-2.1%	-9.6%	28.2%	?	-3.5%	3.5%	7.1%	7.5%
O=C(NC(=S)Nc1cccc(NC(=O)c2ccccc2)c1)c1cccc([N+](=O)[O-])c1	26.0%	0.9%	-0.3%	-10.2%	-23.6%	.	.	.	.	.
CN1CCN(C(=S)NC(=O)c2cccc([N+](=O)[O-])c2)CC1	37.5%	1.78µM*	1.3%	-13.8%	-11.2%	-21.8%[38.3 µM]	-16.2%	-4.8%	-0.1%	-1.0%
Cc1c(C(=O)Nc2ccc3c(c2)OCCO3)cnn1C	6.9%	-2.2%	-4.0%	-5.0%	-10.0%	.	.	.	.	.
CC1(c2nc3ccccc3[nH]2)CCC2=Nc3ccccc3CN21 (configuration not stated)	1.8%	.	.	.	.	.	.	.	.	.
O=C(NNC(=O)c1ccc(Cl)cc1Cl)c1cnccn1	90.2%	19.9µM*	3.2%	-0.5%	87.6%	8.91µM*	-7.5%	-4.7%	5.0%	-0.5%
COc1ccc(Cl)cc1Cn1c(C)c(C(=O)NCc2ccc3c(c2)OCCO3)sc1=O	-3.1%	.	.	.	.	.	.	.	.	.
CCOc1ccc2nc(/N=C/c3c(C)[nH]n(-c4ccccc4)c3=O)sc2c1	11.5%	10.4%	-19.6%	?	-24.1%	.	.	.	.	.
NC(=O)CN(C/C=C/c1ccccc1)C/C=C/c1ccccc1	-28.6%	28.2µM*	1.8%	-10.8%	22.7%	-11.3%	3.1%	-1.4%	1.6%	5.5%
c1ccc(-c2nn[nH]n2)nc1	?	7.92µM*	-4.0%	2.1%	-2.9%	17.3%[38.3 µM]	9.7%	-3.6%	-0.2%	-8.9%
O=[N+]([O-])c1ccc(N/N=C/c2ccc[nH]2)cc1	-17.3%	17.7µM*	-22.7%	23.1%	?	0.0%[10.4 µM]	1.3%	-26.2%	-18.4%	?
CCOC(=O)c1cc(NC(=O)c2ccccc2)c(=O)n2c1oc1ccc(Cl)cc12	.	.	.	20.7%	.	.	.	.	.	.
Cc1oc(CSCCSCc2cc(C(=O)O)c(C)o2)cc1C(=O)O	3.2%	14.1µM*	1.8%	?	170.7%	61.4%	8.6%	-1.2%	-7.2%	10.7%
O=c1[nH]nc(CNc2ccc(C(F)(F)F)cc2)c2ccccc12	0.0%	-11.1%	6.5%	?	-34.1%	.	.	.	.	.
O=C(NC(=S)Nc1ncc(Br)cc1Br)c1ccccc1	69.5%	6.31µM*	1.5%	0.5%	-20.0%	8.7%[38.3 µM]	-24.4%	0.0%	23.0%	-3.2%
CC(=O)NN1C(=O)/C(=C\c2ccc(Br)o2)SC1=S	3.0%	?	14.2%	-3.4%	-15.9%	.	.	.	.	.
Cc1cccc(NNC(N)=S)c1	8.1%	19.9µM*	-1.1%	1.2%	-12.5%	10.9%	11.3%	0.1%	-0.3%	10.0%
O=C(O)c1cnc2ccc(Cl)cc2n1	-6.1%	.	.	.	.	.	.	.	.	.
CC(C)C[C@H]1CN(CCCC[C@@H]2CNC(=O)C(=O)N2CC2CCCCC2)C(=O)C(=O)N1Cc1ccccc1	3.2%	.	.	.	.	.	.	.	.	.

Screens deposited in PubChem BioAssay by National Center for Advancing Translational Sciences (NCATS).
